# Experimental data as given in PubChem BioAssay (NCI).
# This is part of a sample that, as a whole, favours compounds with a hit. Of some 79,000 tested, about 15% had one in any assay. Values without a mark were called inactive. The source made the active and inactive calls. Cut-off read from the data, not from the text of the source: active = growth inhibition above about 70%; inactive = the rest.
# Assays:
# [1] = NCI Yeast Anticancer Drug Screen. Data for the rad50 strain (AID 155);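 note: 0% = growth of vehicle-only cultures of the same strain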; conditions: S. cerevisiae rad50 strain growth inhibition, active compounds read high
# Procedure, shortened: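 Genetically altered yeast (DNA repair pathway); compound treatment; growth inhibition vs vehicle ctrl.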
# [2] = NCI Yeast Anticancer Drug Screen. Data for the mec2-1 strain (AID 157); conditions: S. cerevisiae mec2-1 strain, active compounds read high
# Procedure, shortened: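 Using mec2-1 yeast: add compound, measure growth, express inhibition versus vehicle-treated cultures.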
# [3] = NCI Yeast Anticancer Drug Screen. Data for the sgs1 mgt1 strain (AID 161);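 note: 0% = growth of cultures given vehicle only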; conditions: S. cerevisiae sgs1 mgt1 strain, active compounds read high
# Procedure, shortened: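 Yeast cells carrying a defined DNA-repair defect were exposed to test compounds. Growth inhibition was measured relative to vehicle-treated controls.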
# [4] = NCI Yeast Anticancer Drug Screen. Data for the cln2 rad14 strain (AID 165);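 note: 0% = growth equal to vehicle treated cultures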; conditions: S. cerevisiae cln2 rad14 strain, active compounds read high
# Procedure, shortened: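 Yeast strain cln2 rad14, bearing defects in cell cycle control and DNA repair, serves as the test system; values reflect growth inhibition compared with vehicle.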
# [5] = NCI Yeast Anticancer Drug Screen. Data for the bub3 strain (AID 167); conditions: S. cerevisiae bub3 mutant strain, active compounds read high
# Procedure, shortened: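 Yeast carrying a defined mutation is treated with each compound, and growth is compared with that of vehicle-exposed cells to give inhibition.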
# [6] = NCI Yeast Anticancer Drug Screen. Data for the mlh1 rad18 strain (AID 175); conditions: S. cerevisiae mlh1 rad18 strain growth inhibition, active compounds read high
# Procedure, shortened: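 Steps: expose repair-defective yeast to compound; measure growth; express inhibition against vehicle-treated controls.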
# [7] = at 5.0 µM (retest, dose inferred, filed as 0.5)
# [8] = at 50.0 µM (retest, dose inferred, filed as 5.0)
Compound,"growth inhibition [1, 7] [%]","growth inhibition [1, 8]",growth inhibition ([1]; at 50.0 µM),"growth inhibition [2, 7] [%]","growth inhibition [2, 8]",growth inhibition ([2]; at 50.0 µM),"growth inhibition [3, 7] [%]","growth inhibition [3, 8]",growth inhibition ([3]; at 50.0 µM),"growth inhibition [4, 7]","growth inhibition [4, 8]",growth inhibition ([4]; at 50.0 µM),"growth inhibition [5, 7] [%]","growth inhibition [5, 8]",growth inhibition ([5]; at 50.0 µM),"growth inhibition [6, 7] [%]","growth inhibition [6, 8]",growth inhibition ([6]; at 50.0 µM)
C=C(CN(C)C)C(=O)c1ccccc1[N+](=O)[O-],1,92% (active),8.5%,10,96% (active),51.4%,6,91% (active),74.2% (active),99% (active),91% (active),-25.4%,1,92% (active),71.7% (active),8,92% (active),66.8%
O=S(=O)(c1cc(Cl)c(Cl)cc1Cl)N(CCCCCN(S(=O)(=O)c1cc(Cl)c(Cl)cc1Cl)S(=O)(=O)c1cc(Cl)c(Cl)cc1Cl)S(=O)(=O)c1cc(Cl)c(Cl)cc1Cl,-9,-3%,98.6% (active),-11,-13%,98.2% (active),-14,-23%,97.1% (active),-10%,-8%,96% (active),19,4%,98.9% (active),-29,-17%,97.8% (active)
Nc1ccc2c(c1)Cc1c(Cl)cccc1-2,1,95% (active),96% (active),3,96% (active),54.4%,3,90% (active),89.4% (active),-12%,92% (active),80.2% (active),-3,94% (active),94.3% (active),-1,95% (active),95.2% (active)
CC(C)CCCC(O)CNCc1ccccc1 (stereo not given),9,27%,-1.95%,17,38%,11.4%,13,-11%,28.2%,13%,36%,-18.9%,5,44%,82% (active),7,15%,10.2%
CC12CCC3C(CCC4CC(O)CCC43C)C1CC1C2=NOC1O (stereo not given),0,99% (active),25.8%,-2,99% (active),18.2%,0,99% (active),72.2% (active),-8%,99% (active),21%,-3,99% (active),73% (active),-1,99% (active),56.7%
O=c1[nH][nH]c(=O)c2c1nc(SCc1ccccc1)n2Cc1ccccc1,-3,-4%,8.05%,-3,5%,-10.9%,-1,2%,1.25%,-3%,-4%,75.8% (active),-6,-4%,2.3%,-2,7%,9.45%
COc1ccc(Cc2nc3ccc(Cl)cc3[nH]2)cc1,4,42%,77% (active),-4,59%,76.4% (active),4,78% (active),82% (active),-6%,14%,66%,1,44%,84.3% (active),23,74% (active),86.9% (active)
COC(=O)c1cccc2c1C(=O)c1ccccc1-2,-7,37%,22.7%,-37,-14%,-9.6%,-8,-11%,-5.9%,-3%,-19%,71.2% (active),-23,-54%,-10.7%,-2,-6%,1.55%
CC(=O)OCc1ccc2c(c1)C(O)NC(=O)O2 (stereo not given),8,45%,36%,2,13%,21.9%,13,69%,51.8%,-5%,18%,16.2%,0,-7%,-23.1%,43,88% (active),55.6%
O=[N+]([O-])c1ccc(CCCl)c(CCl)c1,-150,94% (active),97.4% (active),-48,94% (active),98.8% (active),-51,91% (active),91% (active),-50%,92% (active),96.4% (active),-55,79% (active),90.3% (active),-111,92% (active),89% (active)
